This is a sample that favours compounds with a hit; in the whole collection about 4.9% have one here.
USP8 inh: blocks human USP8 ubiquitin-rhodamine cleavage. P40818. purified USP8, Ub-rhodamine cleavage fluorescence, 30 min. inhibition, % at 20 µM. actives 4.2% (n = 47,000)
OTUD3 inh: inhibitors of human OTUD3 deubiquitinase | Q5T2D3 | purified OTUD3, Ub-rhodamine fluorescence, 2 h | inhibition, % at 25 µM | actives 0.7% (n = 47,000) | AID 1645858
USP7 inh: human USP7 deubiquitinase inhibition | purified USP7, Ub-rhodamine cleavage fluorescence | inhibition, % at 20 µM | actives 0.3% (n = 47,000) | AID 1645854
Target sequence (Q93009 whole entry, looked up): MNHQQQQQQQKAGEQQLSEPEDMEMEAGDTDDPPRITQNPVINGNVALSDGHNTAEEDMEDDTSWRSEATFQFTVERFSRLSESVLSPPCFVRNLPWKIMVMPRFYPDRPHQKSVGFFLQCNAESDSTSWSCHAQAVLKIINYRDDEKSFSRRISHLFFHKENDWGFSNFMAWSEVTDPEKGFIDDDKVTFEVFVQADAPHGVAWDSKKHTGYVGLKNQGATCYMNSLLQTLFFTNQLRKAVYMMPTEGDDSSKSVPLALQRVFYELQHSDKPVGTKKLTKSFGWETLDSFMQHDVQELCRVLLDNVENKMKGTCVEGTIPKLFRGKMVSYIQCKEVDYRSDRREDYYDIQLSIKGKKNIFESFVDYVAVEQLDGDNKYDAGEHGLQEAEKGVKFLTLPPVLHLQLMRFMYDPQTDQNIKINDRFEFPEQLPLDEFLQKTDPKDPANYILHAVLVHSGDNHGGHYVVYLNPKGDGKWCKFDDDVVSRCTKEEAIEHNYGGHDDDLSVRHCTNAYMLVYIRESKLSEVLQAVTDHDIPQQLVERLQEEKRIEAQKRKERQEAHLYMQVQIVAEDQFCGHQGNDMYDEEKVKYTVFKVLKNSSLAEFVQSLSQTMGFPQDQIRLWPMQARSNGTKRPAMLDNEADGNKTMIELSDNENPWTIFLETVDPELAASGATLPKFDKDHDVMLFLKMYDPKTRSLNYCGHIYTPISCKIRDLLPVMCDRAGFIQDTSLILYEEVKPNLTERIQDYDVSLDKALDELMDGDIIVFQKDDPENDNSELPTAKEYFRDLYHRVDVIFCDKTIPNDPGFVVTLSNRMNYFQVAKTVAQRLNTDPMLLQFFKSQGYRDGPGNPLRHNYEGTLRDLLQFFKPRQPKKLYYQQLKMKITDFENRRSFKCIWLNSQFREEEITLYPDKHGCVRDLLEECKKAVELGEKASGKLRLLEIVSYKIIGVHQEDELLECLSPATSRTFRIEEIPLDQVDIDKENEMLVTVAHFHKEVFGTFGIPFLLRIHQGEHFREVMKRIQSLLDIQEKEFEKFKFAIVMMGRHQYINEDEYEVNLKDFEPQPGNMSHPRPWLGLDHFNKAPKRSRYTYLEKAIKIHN
UCHL1 inh: human UCHL1 deubiquitinase inhibition; P09936; purified UCHL1, Ub-rhodamine cleavage fluorescence; inhibition, % at 20 µM; actives 0.2% (n = 47,000); AID 1645859
USP10 block: blocks human USP10 ubiquitin-rhodamine cleavage; AID 1645856; actives 1.1% (n = 47,000); Q14694; inhibition, % at 20 µM; purified USP10, Ub-rhodamine fluorescence, 60 min
Active calls of the source: *; . = no result given. Rule as the data show it: active = inhibition above about 30%; inactive = the rest.

SMILES	USP8 inh	OTUD3 inh	USP7 inh	UCHL1 inh	USP10 block
O=C(c1c2c(-c3ccncc3)ncnc2n2ccccc12)N1CCOCC1	33.0*	-20.2	-88.0	-80.2	-2.3
CCc1ccccc1NC(=O)c1c(O)c2cnn(C)c2[nH]c1=O	84.5*	-11.6	-0.7	-2.2	-0.3
COc1nc(OC)nc(N2CCC(NC(=O)C(Cc3ccc(F)cc3)NC(C)=O)CC2)n1 (stereo unspecified)	0.9	13.7	4.9	0.4	1.4
CN(Cc1cc(=O)n2ccsc2n1)c1ccccc1	34.7*	-14.2	-9.4	-2.8	-1.9
Cc1ccccc1C1CC(=O)Nc2c1c(C)nn2-c1ccc2nnc(C)n2n1 (stereo unspecified)	2.1	13.8	-1.7	1.3	2.7
O=c1c(NCc2ccc(F)cc2)nccn1Cc1ccc(F)cc1	-0.3	-1.0	-67.6	1.6	1.1
Cc1cc(NS(=O)(=O)c2ccc(NC(=O)c3ccc(N4CCCC4)c([N+](=O)[O-])c3)cc2)no1	-67.6	7.7	-11.7	5.1	31.4*
CC[C@H](C)[C@H](NC(=O)[C@H]([C@@H](C)CC)N(C)C(C)=O)C(=O)N[C@H](C(=O)N[C@@H](CC(C)C)C(=O)C1(C)CO1)[C@@H](C)O (stereo partly specified)	57.0*	31.1*	-145.3	25.3	9.4
COc1ccc(C(=O)Nc2nnc(S(=O)(=O)N3c4ccccc4CC3C)s2)cc1OC (stereo unspecified)	-1.1	-22.9	.	1.2	9.0
O=C(Cn1cc(C(=O)C2CCCCC2)c2ccccc21)Nc1ccccc1C(F)(F)F	24.8	6.1	18.6	1.6	7.4
COc1ccccc1NCc1c(C)nn(-c2ccccc2)c1C	26.1	-3.7	-12.2	-0.1	-1.1
Cc1cn2nnc(C(=O)Nc3ccc(Cl)c(Cl)c3)c2c(=O)[nH]1	96.5*	-1.2	10.2	0.0	14.3
O=C(COc1ccc(Cl)cc1)Oc1ccc(-n2cnnn2)cc1	-0.5	0.2	-10.2	2.7	2.1
COc1ccc(-c2nc(-c3cn(-c4cccc(Cl)c4)nn3)no2)c(OC)c1	29.5	-3.3	25.2	10.3	34.0*
O=C(NC(Cc1ccccc1)c1nc2ccccc2[nH]1)C1CCC1 (stereo unspecified)	63.2*	9.9	1.5	0.8	-0.7
O=S(=O)(c1ccccc1)c1nnn2c1nc(Nc1ccc(F)cc1)c1ccccc12	52.1*	5.5	7.7	2.4	9.9
COc1ccc(-n2c(=O)c3ccc(C(=O)NCCc4ccccc4)cc3n(CC(=O)NCc3ccco3)c2=O)cc1	6.3	25.5	-15.2	5.5	43.9*
Cc1cc(F)ccc1NC(=O)C1CCN(c2cnc(N3CCCCC3)nc2)CC1	30.6*	4.5	-7.6	-0.5	-3.6
O=C(Cn1cc(C(=O)C2CC2)c2ccccc21)NCc1ccc2c(c1)OCO2	69.4*	8.6	9.1	1.4	12.9
Cn1nc(C2CCN(C(=O)Cc3cccc(F)c3)CC2)c2nccnc21	82.1*	-10.7	-3.4	1.2	-2.5
Cc1nn(CC(=O)NC(C)C)c(C)c1S(=O)(=O)N(C)C	10.3	12.6	4.7	2.1	3.4
CCOc1ccc(S(=O)(=O)NC(C)C(=O)N2CCCCCC2)cc1C (stereo unspecified)	-0.1	2.5	-1.9	-0.3	0.1
COc1cc(OC)c2c(=O)cc(-c3ccccc3)oc2c1OC	6.4	10.3	2.9	6.6	3.2
CC(C)CCNC(=O)c1cccc(-c2cnc(NC3CCCCC3)nc2)c1	19.8	19.5	5.8	4.7	1.7
Cc1nc(-c2ccccc2)sc1C(=O)Nc1ccc2c(c1)OCCO2	8.5	10.8	-2.2	5.1	9.0
SMILES	USP8 inh	OTUD3 inh	USP7 inh	UCHL1 inh	USP10 block
O=C(NCc1nc(-c2ccc3c(c2)[nH]c(=O)n3C2CCCC2)no1)c1ccccc1	49.5*	-20.4	0.5	-1.7	-3.7
OC(c1ccc2c(c1)OCO2)c1ncc(-c2ccc3ccccc3c2)[nH]1 (stereo unspecified)	40.0*	-10.1	3.3	-0.8	-5.7
O=C(C1CCCCC1)N1CCN(c2ccc(N3CCCC3)nn2)CC1	-5.2	-2.0	-15.8	-4.5	-3.3
CCCC(O)CCCCCCCc1cc(O)cc(O)c1C(=O)OC(CCC)CCCCCCCc1cc(O)cc(O)c1 (stereo unspecified)	14.7	19.0	-0.3	5.6	76.2*
CCOc1ccc(S(=O)(=O)NCc2ccccc2Cl)c2ccccc12	30.4*	24.0	16.1	11.2	14.5
Cc1ccccc1NC(=O)Cn1c(C)ncc(C(=O)NC2CC2)c1=O	2.5	4.0	4.3	0.2	-0.8
Cc1cc(C)nc(SCC(=O)N(Cc2ccco2)C2(C(=O)Nc3c(C)cccc3C)CCCCC2)n1	29.6	56.8*	7.3	2.0	15.5
COc1cccc(-c2ccc(SCC(=O)Nc3ccc(F)c(F)c3)nn2)c1	31.5*	-2.6	2.0	0.5	9.6
N#Cc1ccccc1NC(=O)c1cc2c(s1)-c1ccccc1S(=O)(=O)C2	29.9	55.8*	8.3	3.2	48.7*
COc1cccc(C(=O)N2CCc3cc4ccccc4nc32)c1	-1.0	-1.5	-6.2	-1.8	-1.7
COc1ccccc1CCC(=O)N1CCN(c2cc(C)n3c(C)nnc3n2)CC1	10.9	0.7	-0.3	0.0	2.0
O=C(Nc1cc(=O)[nH]c2nc(CCc3ccccc3)nn12)c1ccco1	15.2	-11.1	-0.2	-4.0	-1.7
CC(=O)Nc1cccc(C(=O)N(Cc2ccco2)C2(C(=O)Nc3c(C)cccc3C)CCCCC2)c1	-6.1	-10.3	-1.8	2.2	-5.3
Cc1cc(O)cc2oc3cc(O)cc(O)c3c(=O)c12	-22.6	8.1	-9.0	-3.9	-1.0
CCC(=O)Nc1cccnc1-c1ccc(C(=O)Nc2ccc(C)cc2)cc1	-17.6	-5.7	0.9	-1.1	-1.0
O=C(NCc1ccc2c(c1)OCO2)c1nn(C23CC4CC(CC(C4)C2)C3)cc1[N+](=O)[O-]	-30.0	32.6*	11.9	6.2	9.6
Cc1nc(C2CCNCC2)nc2c1CC(=O)N2CCc1ccccc1	1.5	13.9	3.1	0.9	-0.6
O=C(COC(=O)c1ccc(Cl)s1)c1ccc2[nH]c(=O)[nH]c2c1	32.1*	-10.0	7.5	3.7	11.0
CCOc1ccc(C(=O)N2CCC(c3nc(C)ncc3-c3cc(C)no3)CC2)o1	7.0	12.1	4.9	0.0	1.5
Cc1ccccc1-c1nc(NC(=O)COc2ccc(F)cc2)no1	1.6	2.3	-0.8	0.7	3.6
CCN(CC)C(=O)Cn1cc(S(=O)(=O)Cc2c(F)cccc2Cl)c2ccccc21	-2.2	5.1	-0.8	-3.3	6.5
Cc1cc(C(=O)COc2ncnc3c(Cl)cc(Cl)cc23)c(C)n1CC1CCCO1 (stereo unspecified)	6.0	0.9	7.3	1.6	-5.0
Cc1ccc(C(=O)N2CCOC(CCc3ccnc(N)c3)C2)cn1 (stereo unspecified)	2.7	-0.6	2.7	-1.9	-2.8
Cc1ccccc1NC(=O)Cn1c(C)nc2c(c1=O)CCN(Cc1ccccc1)C2	49.2*	-5.7	-2.5	-1.1	-13.6

Bioassay records from PubChem.
